Consider 20 compounds from PubChem BioAssay.

Unmarked numbers belong to inactive results. Activity calls are given as the source filed them.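 How the source made its calls: active means thallium flux through the channel raised or lowered by more than 3 SD from vehicle-only wells, actives on both sides; inactive means the rest.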

The first assay deals with F380Y/beta2Delta. Put plainly: modulators of BK channel variants, profiling panel, selectivity assay, cell-based, U2OS BacMam, thallium flux, beta subunits (AID 1259406).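 Further: initial slope of Thallos dye fluorescence rise after thallium is added; log ratio against the mean of 0.3% DMSO vehicle wells on the same plate.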 To be noted: at 30 µM.
For the compound `N=c1nc(N2CCCCC2)cc(N)n1O`, the log fold change Tl+ flux was -0.0535. On the same count and under the same terms, to `CC(C)NCC(O)COc1cccc2[nH]ccc12` (centres undefined) belongs 0.0139; to `CCn1cc(C(=O)O)c(=O)c2ccc(C)nc21`, 0.0152; to `CN(C)C(=O)C(CCN1CCC(O)(c2ccc(Cl)cc2)CC1)(c1ccccc1)c1ccccc1`, 0.103 (active). For the compound `Cc1cc(NS(=O)(=O)c2ccc(N)cc2)no1`, the log fold change Tl+ flux was 0.0172. Same read-out and setting: next, `CCCC(CCC)C(=O)O`: 0.0329; `COc1cc(Cc2cnc(N)nc2N)cc(OC)c1OC`: -0.0235; `COC(=O)C1=C(C)NC(C)=C(C(=O)OCCN(C)Cc2ccccc2)C1c1cccc([N+](=O)[O-])c1` (centres undefined): -0.158 (active). Same read-out and setting: next, `O=C(CCCN1CCC(O)(c2ccc(Cl)cc2)CC1)c1ccc(F)cc1`: 0.0376.

As to `COc1ccc2cc([C@H](C)C(=O)O)ccc2c1`, the log fold change Tl+ flux is 0.00769. In the case of `COc1c2occc2cc2ccc(=O)oc12`, the log fold change Tl+ flux was -0.0131.

Take `NC(=O)c1cccnc1`: the log fold change Tl+ flux is -0.015. The same measure, in the same setting: next, `CN/C(=C\[N+](=O)[O-])NCCSCc1ccc(CN(C)C)o1`: 0.0319; `CNCCCN1c2ccccc2CCc2ccccc21`: 0.152 (active). For `CN1C(=O)CC[C@H]1c1cccnc1`, the log fold change Tl+ flux is 0.00811.

On to `CCCC(=O)Nc1ccc(OCC(O)CNC(C)C)c(C(C)=O)c1` (centres undefined), for which the log fold change Tl+ flux is -0.0305.

For `O=C(O)CCc1nc(-c2ccccc2)c(-c2ccccc2)o1`, the log fold change Tl+ flux was 0.0584. Regarding `CC(C)OC(=O)C(C)(C)Oc1ccc(C(=O)c2ccc(Cl)cc2)cc1`, the log fold change Tl+ flux was -0.0352.

As for `CC(C(=O)O)c1cccc(C(=O)c2ccccc2)c1` (centres undefined), the log fold change Tl+ flux was 0.023.

In the case of `CN1CCN(C2=Nc3cc(Cl)ccc3Nc3ccccc32)CC1`, the log fold change Tl+ flux was 0.389 (active).

A further assay concerns F380Y/beta4. The description is as above. The settings on record: at 30 µM.
`N=c1nc(N2CCCCC2)cc(N)n1O`: the log fold change Tl+ flux is -0.0416. The same measure, in the same setting: next, `CC(C)NCC(O)COc1cccc2[nH]ccc12` (centres undefined): 0.000781; `CCn1cc(C(=O)O)c(=O)c2ccc(C)nc21`: 0.0252.

On to `CN(C)C(=O)C(CCN1CCC(O)(c2ccc(Cl)cc2)CC1)(c1ccccc1)c1ccccc1`, for which the log fold change Tl+ flux was 0.119 (active). The same measure, in the same setting: next, `Cc1cc(NS(=O)(=O)c2ccc(N)cc2)no1`: -0.00222; `CCCC(CCC)C(=O)O`: 0.0134; `COc1cc(Cc2cnc(N)nc2N)cc(OC)c1OC`: 0.0143. Consider `COC(=O)C1=C(C)NC(C)=C(C(=O)OCCN(C)Cc2ccccc2)C1c1cccc([N+](=O)[O-])c1` (centres undefined), for which the log fold change Tl+ flux was -0.137 (active). Consider `O=C(CCCN1CCC(O)(c2ccc(Cl)cc2)CC1)c1ccc(F)cc1`, for which the log fold change Tl+ flux is 0.0709. `COc1ccc2cc([C@H](C)C(=O)O)ccc2c1`: the log fold change Tl+ flux was -0.000569. With `COc1c2occc2cc2ccc(=O)oc12`, the log fold change Tl+ flux was 0.0241.

For `NC(=O)c1cccnc1`, the log fold change Tl+ flux was 0.00589. The same measure, in the same setting: next, `CN/C(=C\[N+](=O)[O-])NCCSCc1ccc(CN(C)C)o1`: 0.0499. Same read-out and setting: to `CNCCCN1c2ccccc2CCc2ccccc21` belongs 0.144 (active). Regarding `CCCC(=O)Nc1ccc(OCC(O)CNC(C)C)c(C(C)=O)c1` (centres undefined), the log fold change Tl+ flux was -0.0162. Still for that read-out and setting: to `O=C(O)CCc1nc(-c2ccccc2)c(-c2ccccc2)o1` belongs 0.0201; to `CC(C)OC(=O)C(C)(C)Oc1ccc(C(=O)c2ccc(Cl)cc2)cc1`, 0.00294. The same measure, in the same setting: to `CC(C(=O)O)c1cccc(C(=O)c2ccccc2)c1` (centres undefined) belongs 0.0138. Same read-out and setting: to `CN1CCN(C2=Nc3cc(Cl)ccc3Nc3ccccc32)CC1` belongs 0.214 (active).
